Data as given in PubChem BioAssay (NCI).
About 83,000 compounds went through this panel and 20% of them were active in at least one assay; those are over-represented in the sample as a whole.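 Values shown are percent growth following 48 h exposure of cells in 96-well plates to a single concentration of compound; below 10 was considered active.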 Active and inactive are the calls of the source.

Key:
Assay in all cases: NCI-60 one-dose screen, 48 h (100 = growth as untreated, 0 = no growth, -100 = all killed)
Conditions in all cases: 10 µM unless noted
[1] = test system: K-562 leukemia
[2] = test system: MALME-3M melanoma
[3] = test system: MDA-MB-231 breast
[4] = test system: RXF 393 renal
[5] = test system: SF-268 CNS
[6] = test system: SF-539 CNS
[7] = test system: UACC-257 melanoma
[8] = test system: M14 melanoma
[9] = test system: HCT-15 colon
[10] = test system: SF-295 CNS

Measured: growth

O=[N+]([O-])c1cnc(Sc2ccncn2)c([N+](=O)[O-])c1
inactive: [3] 91.1% | [4] 94.3% | [5] 101% | [6] 97.7% | [8] 97.2%
active: [1] -46.9% | [2] -53% | [7] -9.5% | [9] 0.0905%

NC(N)=N/N=C(/c1ccccc1)c1ccc(Cl)cc1
inactive: [1] 42.5% | [2] 115% | [3] 105% | [4] 94.9% | [5] 62.2% | [6] 93.3% | [7] 38.4% | [8] 59.6% | [9] 56.6%

COc1ccc(-c2nnc(COc3ccc(NC(=O)Nc4cc(C(F)(F)F)cc(C(F)(F)F)c4)cc3F)o2)cc1
inactive: [4] 16.3% | [5] 18.8% | [6] 20.3% | [8] 18% | [9] 10%
active: [1] 9.15% | [2] -16.5% | [3] -22.6% | [7] 0.873%

COc1ccc(-c2cnnn2-c2cc(OC)c3c(c2)OCO3)cc1
inactive: [2] 34.4% | [4] 10% | [5] 29.9% | [7] 59.7% | [8] 10.6% | [9] 14.8%
active: [1] 0.651% | [3] 4.19% | [6] -15.2%

Nc1nc(N)c([N+](=O)[O-])c(=O)[nH]1
inactive: [1] 108% | [2] 118% | [3] 115% | [4] 114% | [5] 115% | [6] 106% | [7] 103% | [8] 106% | [9] 104%

Nc1ccc2c(c1)/C(=N/O)c1cc([N+](=O)[O-])ccc1-2
inactive: [1] 22.9% | [2] 57.9% | [3] 91.7% | [4] 85% | [5] 62.6% | [6] 60.1% | [7] 81% | [8] 49.4% | [9] 61.2%

Fc1ccc(-c2nnc(-c3c(-c4ccc(F)cc4)nc4ncccn34)o2)cc1
inactive: [1] 89.3% | [2] 121% | [3] 122% | [4] 97.8% | [10] 93% | [6] 94.4% | [7] 107% | [8] 112% | [9] 87.9%

COc1cc(OC)c2cc(C(=O)O)c(=O)oc2c1
inactive: [1] 95.1% | [2] 113% | [3] 94.3% | [4] 105% | [5] 110% | [6] 102% | [7] 76% | [9] 106%

COc1cccc(/C=C2\COc3ccc(O)c(O)c3C2=O)c1OC
active: [1] -5.62% | [2] -75.9% | [3] -34.4% | [6] -73% | [9] -10.7%
inactive: [5] 17.4% | [10] 83.2% | [7] 26.8%

Nc1nc2ncc(CCNc3ccc(C(=O)NC(CCC(=O)O)C(=O)O)cc3)nc2c(=O)[nH]1 (stereo not given)
inactive: [1] 127% | [2] 118% | [3] 115% | [5] 110% | [10] 113% | [6] 94.3% | [7] 75.2% | [8] 114% | [9] 98.2%

CC(O)c1nc2c(c(=O)n(C)c(=O)n2C)n1C (stereo not given)
inactive: [1] 116% | [2] 121% | [3] 117% | [5] 107% | [10] 108% | [6] 102% | [7] 106% | [8] 95.6% | [9] 104%

CCN1C(=O)c2ccc3c4c(ccc(c24)C1=O)C(=O)N(CCCNCc1ccccc1OC)C3=O
active: [1] -36% | [2] -87.6% | [3] 2.92% | [5] -15.5% | [10] -69.8% | [6] -96.4% | [7] -88.6% | [8] -92.8% | [9] -78.3%

CN1CCN(CC(=O)Nc2nc3c(s2)Nc2cc(Cl)c(Cl)cc2NC3=O)CC1
inactive: [1] 81.3% | [2] 107% | [3] 123% | [5] 111% | [10] 108% | [6] 107% | [7] 87.9% | [8] 105% | [9] 104%

COc1cc(/C=C2\COc3ccc(O)cc3C2=O)cc(OC)c1
inactive: [2] 70.3% | [3] 77% | [5] 85.2% | [10] 93.4% | [6] 80.7% | [7] 82.1% | [9] 37.9%
active: [1] 5.63%

Cc1cc2c(cc1C)Nc1sc(NC(=O)CN3CCN(C)CC3)nc1C(=O)N2
inactive: [1] 81.7% | [2] 109% | [3] 114% | [5] 103% | [10] 109% | [6] 107% | [7] 109% | [8] 103% | [9] 101%

COc1ccc2nc3cc(Cl)ccc3c(N3CCN(c4ccnc(Nc5ccc(F)cc5)n4)CC3)c2c1
inactive: [1] 43.1% | [2] 105% | [3] 58.4% | [5] 79.2% | [10] 75.9% | [6] 85.4% | [7] 105% | [8] 102% | [9] 48.3%

CC/C=C\C=C/C(=O)N/C=C/CC1Cc2cccc(O)c2C(=O)O1 (stereo not given)
inactive: [1] 25.9% | [2] 98.8% | [3] 64.3% | [5] 119% | [10] 262% | [6] 38.3% | [7] 86.7% | [8] 44.2% | [9] 80.3%

COc1ccc(Nc2nccc(N3CCN(c4c5ccc(Cl)cc5nc5ccc(OC)cc45)CC3)n2)cc1
inactive: [1] 25.4% | [2] 46% | [3] 61.3% | [5] 66.7% | [10] 78.6% | [6] 92.8% | [7] 102% | [8] 88.4% | [9] 36.9%

COc1ccc2c(c1)C(=O)/C(=C/c1cccc(OCC(=O)c3ccccc3)c1)CC2
inactive: [1] 33.4% | [2] 97.6% | [3] 83.6% | [5] 91.8% | [10] 104% | [6] 93.5% | [7] 91.7% | [8] 92.2% | [9] 89.7%

CCc1ccc(CCN2C(=O)c3ccccc3C2=O)nc1
inactive: [1] 95.8% | [2] 102% | [3] 98.5% | [5] 103% | [10] 104% | [6] 91.6% | [7] 95.6% | [8] 110% | [9] 113%

CO[C@H]1/C=C/O[C@@]2(C)Oc3c(C)c(O)c4c(O)c(c(/C=N/N5C(C)CN(Cc6ccccc6)CC5C)c(O)c4c3C2=O)NC(=O)/C(C)=C\C=C\[C@H](C)[C@H](O)[C@@H](C)[C@@H](O)[C@@H](C)[C@H](OC(C)=O)[C@@H]1C (stereo not given in full)
inactive: [1] 203% | [2] 108% | [3] 102% | [5] 92.6% | [10] 41.1% | [6] 85.8% | [7] 117% | [8] 89.9% | [9] 57.5%

CCOc1nc(-c2ccccc2)cc2c(O)c(-c3nnco3)[nH]c(=O)c12
inactive: [1] 39.3% | [2] 59.9% | [3] 38.7% | [5] 52.5% | [10] 36% | [6] 54.9% | [7] 11.8% | [8] 59.4% | [9] 23.5%

CCCCCCCC1(C)NC(=O)NC1=O (stereo not given)
inactive: [1] 90.6% | [2] 126% | [3] 116% | [5] 106% | [10] 124% | [6] 97.6% | [7] 114% | [8] 106% | [9] 113%

Nc1ccc(C2=NN(c3ccccc3)C(c3ccc(Cl)cc3)C2)cc1 (stereo not given)
inactive: [1] 17.5% | [2] 105% | [3] 88.5% | [5] 82.5% | [10] 86.6% | [6] 81.2% | [7] 82.1% | [8] 72.7% | [9] 48.7%

Cc1ccc(C=C2C(Cl)=C(Cl)C(Cl)=C2Cl)cc1
active: [2] -45.1% | [3] -6.71% | [5] -68.6% | [10] -19.5% | [6] -84.5% | [7] -83.2% | [8] -85.8% | [9] -69.5%
inactive: [1] 24.6%

CSc1ncc2ncn(C3OC(CO)C(O)C3O)c2n1 (stereo not given)
inactive: [1] 104% | [2] 126% | [3] 108% | [5] 103% | [10] 107% | [6] 114% | [7] 126% | [8] 107% | [9] 114%

CCOC(=O)c1cc(-c2cccnc2)nc2c(Cl)cc(Cl)cc12
inactive: [1] 105% | [2] 124% | [3] 103% | [5] 73% | [10] 90.2% | [6] 79.6% | [7] 120% | [8] 117% | [9] 96.6%

O=C(/C=C/c1ccccc1Cl)c1ccc(O)cc1
inactive: [1] 32.8% | [2] 93.1% | [3] 89% | [5] 53.7% | [10] 47.4% | [6] 94.1% | [7] 116% | [8] 76.8% | [9] 37.5%

ClC1=C(Cl)C(Cl)=C(Cl)C1=C/C=C/c1ccccc1
active: [1] -18.9% | [2] -38.8% | [3] -17.2% | [5] -48.7% | [10] -2.39% | [6] -92.4% | [7] -80.7% | [8] -55.6% | [9] -77%

CC(=O)NC1(C(=O)O)CCCC1
inactive: [1] 96.6% | [2] 135% | [3] 119% | [5] 111% | [10] 110% | [6] 104% | [7] 100% | [8] 110% | [9] 112%

CCOc1nc(-c2ccccc2)cc2c(O)c(C(=O)n3nc(C)cc3C)[nH]c(=O)c12
inactive: [1] 86.7% | [2] 102% | [3] 112% | [5] 99% | [10] 101% | [6] 101% | [7] 112% | [8] 102% | [9] 100%

O=C(/C(=N/O)S(=O)(=O)c1ccccc1)c1cccs1
inactive: [1] 93.1% | [2] 106% | [3] 109% | [5] 106% | [10] 104% | [6] 109% | [7] 106% | [8] 105% | [9] 105%
